In PubChem BioAssay (NCATS):
Records with an inconclusive call do not appear. A call without a number means that no potency is given here. Calls of active or inactive are those of the source. Calls follow the shape of the dose curve; as a rule, active = well fitted curve in the direction sought with a large enough effect; inconclusive = small, poorly fitted or top-dose-only effect, or another doubt; inactive = no such curve, though single readings can be large; an effect the other way counts as inactive or inconclusive.

What was measured:
[1] = target: Glutathione peroxidase 1 (Homo sapiens) (UniProt P07203); test: Primary qHTS Assay for Inhibitors of Recombinant Selenoprotein Glutathione Peroxidase 1 (GPX1) (AID 1845191); also: nearly all actives have a fitted effect of over 65% in size
Method in brief: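 GR-coupled readout: NADPH consumption tracked by fluorescence, ex 340/em 450 nm, at t=0 and after 15 min at RT. Final mix 10 nM GPX1, 1 mM GSH, 0.5 mM CHP, 0.5 mM NADPH, 100 nM GR, 0.01% BSA, following 30 min enzyme–compound preincubation.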

[2] = target: Phospholipid hydroperoxide glutathione peroxidase GPX4 (Homo sapiens) (UniProt P36969); test: Primary qHTS Assay for Inhibitors of Recombinant Selenoprotein Glutathione Peroxidase 4 (GPX4) (AID 1845192); also: series mostly up to about 50 µM; nearly all actives have a fitted effect of over 65% in size
Method in brief: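 Steps: GPX4 plus compound, 30 min RT; add GR/GSH/NADPH master mix; start with cumene hydroperoxide; read 340/450 nm fluorescence at 0 and 15 min. Finals were 200 nM GPX4, 1 mM GSH, 0.5 mM CHP, 0.5 mM NADPH, 100 nM GR.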

[3] = target: Luciferin 4-monooxygenase (Photinus pyralis) (UniProt P08659); test: Primary firefly luciferase (FLuc) qHTS assay for identification of artifact compounds. (AID 1845220); also: nearly all actives have a fitted effect of over 60% in size
Method in brief: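 D-luciferin and ATP (10 uM each, final) in Tris acetate buffer pH 7.6 were incubated with compounds for 15 min at room temperature. The reaction was started with 10 nM Photinus pyralis luciferase and luminescence read after 5 min. Percent inhibition was fitted to a 4-parameter Hill equation.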

[4] = Primary fluorescence-based thiol-reactive (MSTI) qHTS assay for identification of artifact compounds. (AID 1845221); also: nearly all actives have a fitted effect of over 65% in size; also: potency is read from the fitted curve at half-maximal effect
Method in brief: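 In PBS pH 7.4 with 2% DMSO, each compound met 4 uM MSTI for one hour at ambient temperature, shielded from light, before fluorescence detection.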

[5] = test system: Nanoluciferase (engineered Oplophorus gracilirostris luciferase); test: Primary Nanoluciferase (NLuc) qHTS assay for identification of artifact compounds. (AID 1845222); also: series mostly up to about 54 µM
Method in brief: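 Diluted conditioned medium from NLuc-expressing S16 cells treated with compounds for 15 min at room temperature, then Nano-Glo substrate added; luminescence read after 5 min. Percent inhibition versus no-enzyme and DMSO controls fitted to 4-parameter Hill equation.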

Phospholipid hydroperoxide glutathione peroxidase GPX4 (Homo sapiens), sequence (P36969 whole entry, looked up): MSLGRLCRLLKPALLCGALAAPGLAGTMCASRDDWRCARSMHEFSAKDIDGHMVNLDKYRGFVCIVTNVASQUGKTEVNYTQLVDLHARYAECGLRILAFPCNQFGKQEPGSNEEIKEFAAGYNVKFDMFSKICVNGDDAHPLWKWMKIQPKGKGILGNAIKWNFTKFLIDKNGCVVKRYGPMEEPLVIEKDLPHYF
Glutathione peroxidase 1 (Homo sapiens), sequence (P07203 whole entry, looked up): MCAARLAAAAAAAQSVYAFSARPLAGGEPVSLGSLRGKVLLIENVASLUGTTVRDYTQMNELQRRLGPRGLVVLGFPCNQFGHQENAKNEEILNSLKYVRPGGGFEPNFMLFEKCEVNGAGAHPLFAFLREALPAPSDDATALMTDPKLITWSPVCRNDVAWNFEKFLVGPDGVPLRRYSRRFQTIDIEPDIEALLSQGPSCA

CC(C)[C@@H](C(=O)O)N1Cc2c(cc(O)c3c2O[C@]2(C3)[C@H](C)CCC3C(C)(C)[C@H](O)[C@H](O)C[C@@]32C)C1=O (stereo not given in full)
Potency [1]: inactive
Potency [2]: inactive
Potency [3]: inactive
Potency [4]: inactive
Potency [5]: inactive

CC(=O)O[C@@H]1CC2C(C)(C)C(=O)C=C[C@]2(C)C2CC[C@]3(C)C(=CC(=O)[C@@H]3c3ccoc3)[C@@]21C (stereo not given in full)
Potency [1]: inactive
Potency [2]: inactive
Potency [3]: inactive
Potency [4]: inactive
Potency [5]: inactive

CC1=CCC[C@@H]2[C@@](C)(CCc3ccoc3)[C@H](C(=O)O)CC[C@@]12C
Potency [1]: inactive
Potency [2]: inactive
Potency [3]: inactive
Potency [4]: inactive
Potency [5]: inactive

Cc1cc(CNC(=O)c2cc(C(=O)NCc3ccc(F)c(C)c3)ncn2)ccc1F
Potency [1]: inactive
Potency [2]: inactive
Potency [3]: inactive
Potency [4]: inactive
Potency [5]: inactive

C=C1C2(C)CC3C4(C)OC(C5OC56C4=CC(=O)OC6(C)C)C3(C)C13C(=O)OC(C)C3(O)C2=O (stereo not given)
Potency [1]: inactive
Potency [2]: inactive
Potency [3]: inactive
Potency [4]: inactive
Potency [5]: inactive

O=C(/C=C/c1ccc(O)c(O)c1)OC[C@H]1O[C@@H](OC2CCCCC2O)[C@H](O)[C@@H](O)[C@@H]1O (stereo not given in full)
Potency [1]: inactive
Potency [2]: inactive
Potency [3]: inactive
Potency [4]: 1160 nM (active)
Potency [5]: inactive

C/C(=C\CCC(C)C1CC(O)C2(C)C3CCC4C(C)(C)C(OC5OCC(O)C(O)C5O)CCC45CC35CC(O)C12C)C(=O)O (stereo not given)
Potency [1]: inactive
Potency [2]: inactive
Potency [3]: inactive
Potency [4]: inactive
Potency [5]: inactive

COC(=O)C[C@@H]1C(C(=O)O)=CO[C@@H](O[C@@H]2O[C@H](CO)[C@@H](O)[C@H](O)[C@H]2O)/C1=C\COC(=O)/C=C/c1ccc(O)c(OC)c1
Potency [1]: inactive
Potency [2]: inactive
Potency [3]: inactive
Potency [4]: inactive
Potency [5]: inactive
